# Screens as filed in PubChem.
# The list is not random: actives were taken first. Their share in the collection is about 4.7%.
# D1 ag – activates the human D1 dopamine receptor. HEK293 T-REx D1 cells, calcium flux, agonist mode. activation, % at 2 µM. hit rate 1% among 360,000. AID 504660
#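 Inducible HEK293 T-REx D1 cells, force-coupled to calcium signalling, were plated at 4000 cells/well with tetracycline and held overnight at 30 C. After no-wash calcium dye loading, compound-evoked calcium rise over 180 s flagged agonists.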
# TRHR PAM – TRH receptor (human) allosteric enhancement. hit rate 0.66% among 360,000. P34981. enhancement, % at 2 µM. AID 493056. TRHR cells, fluo-8 calcium fluorescence, EC20 TRH enhancement; in the data active = enhancement above about 30%
# Target sequence (P34981 whole entry, looked up): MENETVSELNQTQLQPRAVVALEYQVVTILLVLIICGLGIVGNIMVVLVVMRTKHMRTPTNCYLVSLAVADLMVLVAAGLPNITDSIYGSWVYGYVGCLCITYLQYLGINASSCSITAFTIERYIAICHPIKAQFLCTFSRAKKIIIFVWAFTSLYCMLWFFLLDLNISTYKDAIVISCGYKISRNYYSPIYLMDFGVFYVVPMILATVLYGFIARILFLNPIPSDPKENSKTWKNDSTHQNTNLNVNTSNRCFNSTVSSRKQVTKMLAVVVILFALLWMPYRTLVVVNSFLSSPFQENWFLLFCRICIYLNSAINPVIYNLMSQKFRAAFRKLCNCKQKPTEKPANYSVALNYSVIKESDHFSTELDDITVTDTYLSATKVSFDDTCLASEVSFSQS
#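 Enhancer read-out: after compound pinning and an initial kinetic agonist-mode read, an EC20 of TRH (10 nM final) was injected and fluo-8 calcium signal (Ex 480/Em 530) followed at 1 s/cycle for 100 cycles in TRHR-expressing cells.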
# D1 antag – blocks dopamine activation of the human D1 receptor. AID 504652. activity change, negative = inhibition, % at 10 µM. P21728. hit rate 3.2% among 360,000. HEK293 TREx D1 cells, calcium flux, dopamine EC80; hits give low values; in the data active = activity change below about -30%
#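 Compound effects on dopamine-evoked calcium signalling were measured in tetracycline-induced HEK293 Trex D1 cells. Dopamine at EC80 followed a 180 s compound pre-read, and fluorescence was tracked kinetically for 180 s more.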
# D1 PAM – potentiators of human D1 dopamine receptor | potentiation, % at 10 µM | hit rate 0.036% among 360,000 | AID 504651 | HEK293 TREx D1 cells, calcium flux, dopamine EC20 potentiation | P21728; in the data active = potentiation above about 30%
# TRHR ag – TRH receptor (human) agonism; P34981; TRHR cells, calcium flux fluo-8, FDSS agonist mode; activation, % at 2 µM; hit rate 0.18% among 360,000
#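 Read-out: compound-evoked intracellular calcium rise in TRHR cells, fluo-8 dye, kinetic FDSS fluorescence at 1 s/cycle following a 10-cycle baseline. Cells cultured overnight before dye loading (30 min–1.5 h, RT).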
# Numbers stand for hits; n = inactive; x = not tested or not shown. Cut-off read from the data, not from the text of the source, unless noted: active = activation above about 30%; inactive = the rest.
SMILES,D1 ag,TRHR PAM,D1 antag,D1 PAM,TRHR ag
CC(C)CNS(=O)(=O)c1ccc(CCC(=O)N2CCN(Cc3ccc4c(c3)OCO4)CC2)cc1,n,n,-33.1,n,n
Cc1ccc(NC(=O)C(=O)NCC(c2ccc3c(c2)OCO3)N2CCN(C)CC2)cc1C (stereo not given),n,n,n,n,n
COc1cccc(NC(=O)Cc2ccccc2)c1,n,n,n,n,n
COc1cccc(N2CCc3c(C)nc4ccc(Cl)cc4c32)c1,n,n,n,n,n
O=c1[nH][nH]c(-c2ccccc2)c1C=Nc1cccc(Cl)c1,n,n,-34,n,n
NNC(=O)c1cc2sccc2s1,n,n,-36,n,n
CCc1ccc2c(c1)C(c1ccc([N+](=O)[O-])cc1)=NNC(c1ccc(F)cc1)=N2,n,n,-40,n,n
CCOC(=O)C1(CCOc2ccccc2)CCN(Cc2ccc(O)c(OC)c2)CC1,n,n,n,n,n
CCCCCc1cc(=O)oc2c(C(CCN3CCN(c4ccccc4)CC3)c3ccc4c(c3)OCO4)c(OC)cc(OC)c12 (stereo not given),n,n,-31.5,n,n
COC(=O)c1ccccc1NC(=O)N1CCC(N2CCN(Cc3ccc(F)cc3)C(=O)C2=O)CC1,n,n,-39.1,n,n
S=C(Nc1ccccc1)N1CCN(c2ccccn2)CC1,n,n,n,n,n
N#Cc1ccccc1Sc1ccccc1C(=O)OCC(N)=O,n,n,n,n,n
COc1ccccc1NC(=O)c1ccc(NC2=NC3CS(=O)(=O)CC3S2)cc1 (stereo not given),n,n,-35,n,n
S=C(Nc1ccccc1)N1CCN(C/C=C/c2ccccc2)CC1,n,n,n,n,n
COc1ccc(-c2cn3c(n2)sc2cc(C(=O)Nc4cccc(SC)c4)ccc23)cc1,n,n,n,n,n
COc1cccc(NC(=O)CN2C(=O)C3(SCC(=O)N3c3cc(C)cc(C)c3)c3ccccc32)c1 (stereo not given),n,n,n,n,n
CC(C)N=C(NC#N)SCc1ccccc1F,n,n,-49,n,n
COC(=O)c1ccccc1NC(=O)Cn1c(=O)n(CCCC(=O)NCCc2ccc(OC)c(OC)c2)c(=O)c2ccccc21,n,n,-32,n,n
COc1cc(OC)cc(C(=O)Nc2ccc(C(=O)c3ccncc3)cc2)c1,n,n,-38,n,n
CCOC(=O)c1cccc(NS(=O)(=O)c2ccc3[nH]c4c(c3c2)CCCC4)c1,n,n,n,n,n
NCCC(=O)N1c2ccccc2Sc2ccc(Cl)cc21,59,n,n,n,50
Cc1ccccc1CN1c2ccccc2-c2nc(SCC(=O)c3ccccc3)ncc2S1(=O)=O,n,n,-38,n,n
COc1cc(CNCc2ccccc2)cc(Cl)c1OC,n,n,n,n,n
Cc1nc2ccc(S(=O)(=O)NC(C(=O)Nc3nc4ccc(Cl)cc4s3)C(C)C)cc2s1 (stereo not given),n,n,-41,x,n
COc1ccc2nc(NC(=O)c3cc(=O)c4ccccc4o3)sc2c1,n,40,n,n,n
SMILES,D1 ag,TRHR PAM,D1 antag,D1 PAM,TRHR ag
COc1cc(/C=C2/NC(=O)NC2=O)ccc1OCC(=O)Nc1ccc(F)cc1,n,n,-71,n,n
COC(=O)c1ccccc1N1C(=O)[C@@H]2C(c3ccc(Br)cc3)=NO[C@@H]2C1=O,n,n,-48,n,n
CN=c1c([N+](=O)[O-])nn(-c2ccc3c(c2)OCCO3)n1O,n,n,n,n,n
CCOC(=O)C1CCN(c2c(N3CCCC(C(=O)OCC)C3)c(=O)c2=O)CC1 (stereo not given),n,n,n,n,n
Cc1ccc2occ(/C=N/NC(=O)c3ccncc3)c(=O)c2c1,n,n,-34,n,n
O=C(CSc1nnc(Cc2ccccc2)n1Cc1ccccc1)NCc1ccco1,n,n,n,n,n
Cc1nn(C)c(C)c1S(=O)(=O)N(CC(=O)Nc1nccs1)c1ccc(C(C)C)cc1,n,n,n,n,n
CCCCC[C@]12Cc3ccccc3C(O1)c1c(cc(C)oc1=O)O2,n,n,n,n,n
